The values that follow come from PubChem BioAssay (NCATS).

In experiment [1] the test system is CRL-7250. The experiment can be described thus: qHTS assay to identify novel small-molecules to repurpose for Merkel cell carcinoma treatment (AID 1296009). The following applies: MCC and control cell lines, CellTiter-Glo viability, 72 h; series mostly up to 44.8 µM. An outline of the steps: (§1)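 Dose-response viability screen; 72 hr exposure at 37 degree celsius; CellTiter-Glo added, 10 min room temperature, luminescence read; RLUs scaled between no-cell and DMSO wells.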
In general terms: In qHTS, concentration-response curves come from the screen itself.

The next experiment concerns N140. The experiment can be described thus: qHTS profiling for inhibitors of Plasmodium falciparum proliferation (AID 504749). Further: potency means the concentration at half of the fitted maximal effect. The settings on record: P. falciparum in erythrocytes, SYBR Green DNA, 72 h; series mostly up to 28.7 µM. An outline of the steps:
(§2)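 Each compound contacts P. falciparum-infected red blood cells for 72 h at 37 C; lysis buffer (Tris, EDTA, saponin, Triton X, SYBR Green I) is added and fluorescence measured next morning; values normalized to controls.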

Another experiment deals with P93_24. The experiment is described as above. The following applies: P. falciparum in erythrocytes, SYBR Green DNA, 72 h; series mostly up to 28.7 µM. The essentials:
as §2

The next experiment concerns PAD. The experiment is described as above. The settings on record: P. falciparum in erythrocytes, SYBR Green DNA, 72 h; series mostly up to 28.7 µM. An outline of the steps:
as §2

The subject of a further experiment is PC15. Described as above. The settings on record: P. falciparum in erythrocytes, SYBR Green DNA, 72 h; series mostly up to 28.7 µM. The essentials:
as §2

A further experiment has as its system PC26. Described as above. The settings on record: P. falciparum in erythrocytes, SYBR Green DNA, 72 h; series mostly up to 28.7 µM. The essentials:
as §2

Another experiment concerns PC49. The experiment is described as above. The following applies: P. falciparum in erythrocytes, SYBR Green DNA, 72 h; series mostly up to 28.7 µM. The essentials: as §2
A further experiment relates to SC27B. Described as above. The following applies: P. falciparum in erythrocytes, SYBR Green DNA, 72 h; series mostly up to 28.7 µM. The essentials:
as §2

Another experiment relates to TAB109. The experiment is described as above. The following applies: P. falciparum in erythrocytes, SYBR Green DNA, 72 h; series mostly up to 28.7 µM. An outline of the steps: as §2
A further experiment relates to TAB113. The description is as above. The settings on record: P. falciparum in erythrocytes, SYBR Green DNA, 72 h; series mostly up to 28.7 µM. The essentials:
as §2

Another experiment has as its system W2. The experiment is described as above. The following applies: P. falciparum in erythrocytes, SYBR Green DNA, 72 h; series mostly up to 28.7 µM. The essentials: as §2
For experiment [2], the system named is CRL-7250. The experiment can be described thus: Cytotoxic Profiling of Annotated Libraries Using Quantitative High-Throughput Screening (AID 1296008). On max response: on the % scale 0 is the no-effect control and ±100 the full control effect. The settings on record: Five cell lines viability, CellTiter-Glo ATP luminescence, 48-72 h; max response: stronger effect = lower value. The essentials: (§3)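 Cells exposed to compounds for 48 or 72 hr at 37 degrees Celsius. Viability read as ATP-coupled luminescence with CellTiter-Glo after 10 min at room temperature.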

Experiment [3] has as its system HaCat. The description is as above. The following applies: Five cell lines viability, CellTiter-Glo ATP luminescence, 48-72 h; max response: stronger effect = lower value. An outline of the steps: as §3
A general note: Cellular ATP, detected with luciferase, serves as a proxy for viable cell number.

A further experiment relates to KB-3-1. Described as above. The settings on record: Five cell lines viability, CellTiter-Glo ATP luminescence, 48-72 h; max response: stronger effect = lower value. An outline of the steps:
as §3

The subject of another experiment is NIH3T3. The experiment is described as above. The following applies: Five cell lines viability, CellTiter-Glo ATP luminescence, 48-72 h; max response: stronger effect = lower value. The essentials: as §3
In experiment [4] the test system is HACAT. The experiment can be described thus: qHTS assay to identify novel small-molecules to repurpose for Merkel cell carcinoma treatment (AID 1296009). The settings on record: MCC and control cell lines, CellTiter-Glo viability, 72 h; at 44.8 µM (top of the series) unless noted. The essentials: as §1
A further experiment concerns P94_40. The experiment can be described thus: qHTS profiling for inhibitors of Plasmodium falciparum proliferation (AID 504749). Further: potency means the concentration at half of the fitted maximal effect. The settings on record: P. falciparum in erythrocytes, SYBR Green DNA, 72 h; series mostly up to 28.7 µM. An outline of the steps:
as §2

In a further experiment the test system is TAB165. The description is as above. The following applies: P. falciparum in erythrocytes, SYBR Green DNA, 72 h; series mostly up to 28.7 µM. The essentials: as §2

Records with an inconclusive call do not appear. A number with no mark means an inactive call. The source made the active and inactive calls. The call rests on the fitted dose curve; in most records, active means well fitted inhibition curve with a large enough effect; inconclusive means small, poorly fitted or top-dose-only effect; inactive means flat fitted curve, though single readings scatter.
Further: nearly all actives have a fitted effect of over 60% in size.

Take `O[C@@H]1CO[C@H]2[C@@H]1OC[C@@H]2O`: the outcome in the experiment on CRL-7250 [1] was inactive.

As for `CCC(COC(=O)c1cc(OC)c(OC)c(OC)c1)(c1ccccc1)N(C)C` (stereo not given), the Potency entry with N140, in the experiment with P93_24, in the experiment with PAD, in the experiment with PC15, in the experiment on PC26 and with PC49 was “inactive” in each case. Moreover, the Potency result in the experiment with SC27B, with TAB109 and in the experiment with TAB113 was “inactive” each time. Further, in the experiment on W2, the Potency was 6.75 µM (active). Besides, the max response in the experiment on CRL-7250 [2] is -3.97%; in the experiment on KB-3-1, 3.84%. Moreover, the compound was called inactive in the experiment on HaCat [3], in the experiment with NIH3T3 and in the experiment with HACAT [4].

As to `CC(=O)[C@H]1CC[C@H]2[C@@H]3CC[C@H]4C[C@H](O)CC[C@]4(C)[C@H]3C(=O)C[C@]12C`, the Potency entry in the experiment with N140, in the experiment on P93_24, in the experiment on P94_40, in the experiment with PAD, in the experiment with PC15 and in the experiment on PC26 was “inactive” in each case. The Potency result with PC49, in the experiment on SC27B, in the experiment with TAB109, in the experiment on TAB113, in the experiment with TAB165 and in the experiment on W2 was “inactive” throughout. Moreover, the max response in the experiment with CRL-7250 [2] was -2.84%; with HaCat [3], 0.502%; in the experiment with KB-3-1, -4.21%. Also, in the experiment with NIH3T3, the compound was classed as inactive.

Regarding `Cc1ccc(S(=O)(=O)N[C@@H](CCCCN)C(=O)CCl)cc1`, the Potency with P93_24 is 10 µM (active); with P94_40, 11.2 µM (active); in the experiment with PAD it was 12.6 µM (active); in the experiment with TAB109 it was 11.2 µM (active). Also, the Potency result in the experiment on PC15 and in the experiment with PC26 was “inactive” in each case. Besides, the max response in the experiment with CRL-7250 [2] was 3.77%; in the experiment with KB-3-1, 32.5%. In addition, the compound was called inactive in the experiment on HaCat [3], with NIH3T3 and in the experiment with HACAT [4].

As for `C[C@]12CCC(=O)C(O)=C1CC[C@@H]1[C@@H]2CC[C@]2(C)C(=O)CC[C@@H]12`, the max response in the experiment with CRL-7250 [2] was -13.2%; with HaCat [3] it was -15.5%; with KB-3-1, -15.7%; in the experiment on NIH3T3, -5.78%.

Regarding `O=C1NCN(c2ccccc2)C12CCN(CC1COc3ccccc3O1)CC2` (stereo not given), the Potency entry in the experiment with N140, in the experiment on P93_24, in the experiment with P94_40, with PC15, with PC26 and in the experiment on PC49 was “inactive” in each case. In addition, the Potency entry in the experiment on SC27B, with TAB109, in the experiment with TAB113 and in the experiment on TAB165 was “inactive” in each case. The max response is -15.4% in the experiment with CRL-7250 [2], 4.17% in the experiment on HaCat [3], -9.57% in the experiment with KB-3-1 and -1.57% in the experiment on NIH3T3.

Turning to `O=c1c(O)c(-c2ccc(O)c(O)c2)oc2cc(O)cc(O)c12`, the call in the experiment on CRL-7250 [1] was inactive.

`CCN(CC)CCN1C(=O)CN=C(c2ccccc2F)c2cc(Cl)ccc21`: the Potency entry with N140, in the experiment with PAD, in the experiment with PC15, with PC26, in the experiment on PC49 and in the experiment on SC27B was “inactive” each time. For the same compound, the Potency entry in the experiment on TAB113 is “inactive”. Moreover, in the experiment with W2, the Potency is 4.78 µM (active). The max response was -7.13% with CRL-7250 [2], 0.85% in the experiment on HaCat [3] and -5.99% in the experiment on KB-3-1. Also, in the experiment with NIH3T3, the outcome was inactive.

For `CC1OC(C)OC(C)O1` (stereo not given), in the experiment with HACAT [4], the result was inactive.
